Targets with a hit are over-represented here; the source holds about 7,900 in all. About 0.6% of all pairs of compound and target were hits. Values without a mark were called inactive.

Data on 30 compounds can be found in the supplement of paper PMC10849652.

Chain of YOD1 (Q5VVQ6 whole entry, looked up): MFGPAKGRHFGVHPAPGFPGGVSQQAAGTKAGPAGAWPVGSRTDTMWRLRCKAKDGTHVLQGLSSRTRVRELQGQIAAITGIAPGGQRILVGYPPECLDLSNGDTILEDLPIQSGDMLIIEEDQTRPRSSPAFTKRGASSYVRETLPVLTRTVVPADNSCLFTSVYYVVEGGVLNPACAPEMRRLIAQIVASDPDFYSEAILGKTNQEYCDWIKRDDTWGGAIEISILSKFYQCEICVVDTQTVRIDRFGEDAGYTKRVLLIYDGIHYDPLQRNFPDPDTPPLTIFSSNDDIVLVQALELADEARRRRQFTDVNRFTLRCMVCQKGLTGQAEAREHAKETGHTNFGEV
Chain of YPEL5 (P62699 whole entry, looked up): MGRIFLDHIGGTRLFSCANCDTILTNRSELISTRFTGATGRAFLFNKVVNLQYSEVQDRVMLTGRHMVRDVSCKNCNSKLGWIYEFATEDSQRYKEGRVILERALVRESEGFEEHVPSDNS

The target of one assay is YOD1 (UniProt Q5VVQ6). As to the kind of experiment: log2 fold change, soluble protein after heating vs DMSO (PISA); higher = thermal stabilisation; K562 cells, 10 uM, 30 min; active = over 0.2 and 3.5 SD of the protein, either way, in both replicates (recomputed). The gist of the method:
(§1)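 K562 cells at 2×10^6 cells/mL were exposed to 10 μM compound for 30 min, then aliquots were heated for 3 min across 48°C-58°C, pooled, and extracted in PBS containing 0.5% NP-40 at 4°C. The supernatant after 21,000xg for 90 min was taken as soluble protein and measured by TMTpro 16plex LC-MS/MS with channel sums equalised. Thermal stability is reported relative to control samples, with values from duplicates. Fold changes are given on a log2 scale.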
Take `NCC(=O)Nc1ccc(-n2nc(C(F)(F)F)cc2-c2ccc3c(ccc4ccccc43)c2)cc1`: the log2 fold change was -0.015.
`COc1ccc(Cn2ccc3ccc(C(=O)NO)cc32)cc1`: the log2 fold change was 0.037.
With `COc1cc(C(=O)O)ccc1NC(=O)[C@@H]1N[C@@H](CC(C)(C)C)[C@](C#N)(c2ccc(Cl)cc2F)[C@H]1c1cccc(Cl)c1F` [idasanutlin], the log2 fold change was -0.038.
In the case of `C/C(=N\NC(=O)c1cccc(S(=O)(=O)N2CCOCC2)c1)c1cc(Cl)ccc1O`, the log2 fold change was 0.053.
`Cc1ccc2c(=O)c3ccccc3n(CCCN)c2c1C`: the log2 fold change is 0.063.
For the compound `CCCCN(Cc1ccc(C(=O)NO)cc1)C(=O)Nc1ccccc1` [Nexturastat A], the log2 fold change is -0.011.
In the case of `COC(=O)[C@H](CCSC)NC(=O)c1ccc(NC[C@@H](N)CS)cc1-c1ccccc1`, the log2 fold change was -0.016.
For the compound `O=C(CCCCCCNC(=O)c1cnc(N(c2ccccc2)c2ccccc2Cl)nc1)NO` [citarinostat], the log2 fold change is 0.067.
On the same count and under the same terms, for `Cc1ccc(-n2nc(C(C)(C)C)cc2NC(=O)Nc2ccc(OCCN3CCOCC3)c3ccccc23)cc1` [doramapimod] the value was 0; for `CC(C)(O)CC(=O)NCCn1ccc2ncnc(Nc3ccc(Oc4cccc(C(F)(F)F)c4)c(Cl)c3)c21`, -0.113; for `CC(C)(C)Cn1c(N)nc2ccc(-c3[nH]c(C(C)(C)C)nc3-c3ccc(F)cc3)nc21` [ralimetinib], -0.001.
In the case of `CC(C)c1cnn2c(NCc3ccccc3)cc(NCCCCCCN)nc12`, the log2 fold change was -0.153.
Take `NC(=O)c1cnc(N[C@@H]2CCCC[C@@H]2N)nc1Nc1cccc(-n2nccn2)c1`: the log2 fold change is -0.061.
In the case of `CC(C)N(C[C@H]1O[C@@H](n2cnc3c(N)ncnc32)[C@H](O)[C@@H]1O)[C@H]1C[C@@H](CCc2nc3cc(C(C)(C)C)ccc3[nH]2)C1` [pinometostat], the log2 fold change was -0.021.
In the case of `C[C@@H](Oc1cc(-c2cnn(C3CCNCC3)c2)cnc1N)c1c(Cl)ccc(F)c1Cl` [crizotinib], the log2 fold change was -0.052.
Same read-out and setting: for `O=C1NC(=NCc2cccs2)S/C1=C\c1ccc2ncccc2c1` the value was 0.066; for `Cc1cn(-c2cc(NC(=O)c3ccc(C)c(Nc4nccc(-c5cccnc5)n4)c3)cc(C(F)(F)F)c2)cn1` [nilotinib], -0.061.
Same read-out and setting: for `Cc1cccc(-c2[nH]c(C(C)(C)C)nc2-c2ccc3nccnc3c2)n1` the value was 0.026; for `CN1CCc2c(c3ccccc3n2Cc2ccc(C(=O)NO)cc2)C1` [Tubastatin A], 0.072; for `CC[C@@H]1C(=O)N(C)c2cnc(Nc3ccc(C(=O)NC4CCN(C)CC4)cc3OC)nc2N1C1CCCC1`, -0.099.
In the case of `CNC(=O)c1ccc(Nc2ncc(C(F)(F)F)c(NCc3nccnc3N(C)S(C)(=O)=O)n2)cc1` [defactinib], the log2 fold change is -0.103.
Same read-out and setting: the value for `CN1CCC(CNc2ccc3ncc(-c4cccc(OC(F)(F)F)c4)n3n2)CC1` was -0.305 (active).
For the compound `NC1(Cc2ccc(Cl)cc2)CCN(c2ncnc3[nH]ccc23)CC1`, the log2 fold change was -0.037.
On the same count and under the same terms, for `Cn1cncc1[C@@](N)(c1ccc(Cl)cc1)c1ccc2c(c1)c(-c1cccc(Cl)c1)cc(=O)n2C` [tipifarnib] the value was -0.048; for `Cc1cc(Nc2cc(N3CCN(C)CC3)nc(Sc3ccc(NC(=O)C4CC4)cc3)n2)n[nH]1` [tozasertib], 0.043; for `O=C(Nc1cccc(Nc2ncc(Br)c(NCCc3cnc[nH]3)n2)c1)N1CCCC1`, -0.012.
As for `c1cc(OCCN2CCCCC2)cc(-c2n[nH]c3ccc(-c4nnc[nH]4)cc23)c1`, the log2 fold change was 0.043.
For `O=C1c2ccccc2-c2n[nH]c3cccc1c23`, the log2 fold change is 0.012.
Take `CC(=O)c1cnc2ccc(-c3cc(Cl)c(O)c(Cl)c3)nc2c1N[C@H]1CC[C@H](CN(C)C)CC1`: the log2 fold change was -0.04.
Turning to `O=C(Nc1nc2ccccc2n1CCN1CCOCC1)c1cccc([N+](=O)[O-])c1` [IRAK-1-4 Inhibitor I], the log2 fold change is 0.019.

The next assay concerns the target YPEL5 (UniProt P62699). The description is as above. The gist of the method:
as §1
Turning to `NCC(=O)Nc1ccc(-n2nc(C(F)(F)F)cc2-c2ccc3c(ccc4ccccc43)c2)cc1`, the log2 fold change was 0.129.
Consider `COc1ccc(Cn2ccc3ccc(C(=O)NO)cc32)cc1`, for which the log2 fold change is -0.269.
Still for that read-out and setting: the value for `COc1cc(C(=O)O)ccc1NC(=O)[C@@H]1N[C@@H](CC(C)(C)C)[C@](C#N)(c2ccc(Cl)cc2F)[C@H]1c1cccc(Cl)c1F` [idasanutlin] was 0.491 (active); that for `C/C(=N\NC(=O)c1cccc(S(=O)(=O)N2CCOCC2)c1)c1cc(Cl)ccc1O` was 0.032; that for `CCCCN(Cc1ccc(C(=O)NO)cc1)C(=O)Nc1ccccc1` [Nexturastat A] was -0.144.
In the case of `COC(=O)[C@H](CCSC)NC(=O)c1ccc(NC[C@@H](N)CS)cc1-c1ccccc1`, the log2 fold change was -0.23.
For the compound `O=C(CCCCCCNC(=O)c1cnc(N(c2ccccc2)c2ccccc2Cl)nc1)NO` [citarinostat], the log2 fold change is -0.077.
The same measure, in the same setting: for `Cc1ccc(-n2nc(C(C)(C)C)cc2NC(=O)Nc2ccc(OCCN3CCOCC3)c3ccccc23)cc1` [doramapimod] the value was 0.039; for `CC(C)(O)CC(=O)NCCn1ccc2ncnc(Nc3ccc(Oc4cccc(C(F)(F)F)c4)c(Cl)c3)c21`, 0.041; for `CC(C)(C)Cn1c(N)nc2ccc(-c3[nH]c(C(C)(C)C)nc3-c3ccc(F)cc3)nc21` [ralimetinib], -0.111.
Regarding `CC(C)c1cnn2c(NCc3ccccc3)cc(NCCCCCCN)nc12`, the log2 fold change was -0.083.
On the same count and under the same terms, for `NC(=O)c1cnc(N[C@@H]2CCCC[C@@H]2N)nc1Nc1cccc(-n2nccn2)c1` the value was -0.019.
Regarding `CC(C)N(C[C@H]1O[C@@H](n2cnc3c(N)ncnc32)[C@H](O)[C@@H]1O)[C@H]1C[C@@H](CCc2nc3cc(C(C)(C)C)ccc3[nH]2)C1` [pinometostat], the log2 fold change was 0.068.
Turning to `C[C@@H](Oc1cc(-c2cnn(C3CCNCC3)c2)cnc1N)c1c(Cl)ccc(F)c1Cl` [crizotinib], the log2 fold change is 0.019.
Take `O=C1NC(=NCc2cccs2)S/C1=C\c1ccc2ncccc2c1`: the log2 fold change is -0.021.
The same measure, in the same setting: for `Cc1cn(-c2cc(NC(=O)c3ccc(C)c(Nc4nccc(-c5cccnc5)n4)c3)cc(C(F)(F)F)c2)cn1` [nilotinib] the value was -0.237; for `Cc1cccc(-c2[nH]c(C(C)(C)C)nc2-c2ccc3nccnc3c2)n1`, 0.097.
Turning to `CC[C@@H]1C(=O)N(C)c2cnc(Nc3ccc(C(=O)NC4CCN(C)CC4)cc3OC)nc2N1C1CCCC1`, the log2 fold change was 0.024.
As for `CNC(=O)c1ccc(Nc2ncc(C(F)(F)F)c(NCc3nccnc3N(C)S(C)(=O)=O)n2)cc1` [defactinib], the log2 fold change was -0.073.
On the same count and under the same terms, the value for `CN1CCC(CNc2ccc3ncc(-c4cccc(OC(F)(F)F)c4)n3n2)CC1` was -0.094; that for `Cn1cncc1[C@@](N)(c1ccc(Cl)cc1)c1ccc2c(c1)c(-c1cccc(Cl)c1)cc(=O)n2C` [tipifarnib] was 0.125; that for `c1cc(OCCN2CCCCC2)cc(-c2n[nH]c3ccc(-c4nnc[nH]4)cc23)c1` was 0.067.
As to `O=C1c2ccccc2-c2n[nH]c3cccc1c23`, the log2 fold change is -0.158.
On to `CC(=O)c1cnc2ccc(-c3cc(Cl)c(O)c(Cl)c3)nc2c1N[C@H]1CC[C@H](CN(C)C)CC1`, for which the log2 fold change was -0.173.
Take `O=C(Nc1nc2ccccc2n1CCN1CCOCC1)c1cccc([N+](=O)[O-])c1` [IRAK-1-4 Inhibitor I]: the log2 fold change was -0.093.
